In PubChem BioAssay AID720530 (The Scripps Research Institute Molecular Screening Center, 2013) one finds inhibition data, which are given here for 55 compounds.

The campaign covered roughly 1,000 compounds. About 260 (26%) were called active. No stated cut-off is given here; in the data, active means inhibition above about 21%; inactive means the rest. Only a sample is shown.

The target of the assay is E3 ubiquitin-protein ligase UHRF1 (Homo sapiens) (UniProt Q96T88). Description: UHRF1 methylated DNA binding inhibitors, counter-screen for MBD2 inhibitor project, biochemical, TR-FRET, human UHRF1 (AID 720530).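 Further: UHRF1 SRA domain binding a labeled hemimethylated CpG hairpin DNA; 0% = vehicle only and 100% = reference inhibitor with vehicle.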 As to conditions: UHRF1 binding to methylated oligonucleotide, at 4.4 µM, stronger effect = higher value. For orientation: A counterscreen serves to expose hits that act by an unwanted route or on another target.
E3 ubiquitin-protein ligase UHRF1 (Homo sapiens), sequence (Q96T88 whole entry, looked up, the tested form may be a part): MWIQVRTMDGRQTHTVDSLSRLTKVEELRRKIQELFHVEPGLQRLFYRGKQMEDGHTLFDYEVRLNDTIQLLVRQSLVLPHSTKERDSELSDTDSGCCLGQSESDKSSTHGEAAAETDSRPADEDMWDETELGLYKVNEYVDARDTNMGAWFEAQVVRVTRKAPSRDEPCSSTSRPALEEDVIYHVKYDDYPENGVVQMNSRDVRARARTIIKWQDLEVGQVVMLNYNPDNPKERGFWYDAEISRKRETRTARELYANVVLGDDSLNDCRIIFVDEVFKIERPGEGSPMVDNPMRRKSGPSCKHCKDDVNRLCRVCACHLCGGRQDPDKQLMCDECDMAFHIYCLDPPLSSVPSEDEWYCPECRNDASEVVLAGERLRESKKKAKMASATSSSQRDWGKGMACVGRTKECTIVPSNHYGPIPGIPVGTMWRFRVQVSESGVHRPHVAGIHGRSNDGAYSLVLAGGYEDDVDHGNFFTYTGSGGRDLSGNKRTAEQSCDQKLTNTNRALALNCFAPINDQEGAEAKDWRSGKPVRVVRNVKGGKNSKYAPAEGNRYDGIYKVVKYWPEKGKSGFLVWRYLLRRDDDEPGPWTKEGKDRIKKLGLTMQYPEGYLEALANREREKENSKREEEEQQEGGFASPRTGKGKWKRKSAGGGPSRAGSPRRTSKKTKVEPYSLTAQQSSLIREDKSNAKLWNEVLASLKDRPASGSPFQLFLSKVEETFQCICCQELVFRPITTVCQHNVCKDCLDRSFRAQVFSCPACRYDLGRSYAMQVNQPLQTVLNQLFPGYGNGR
The inhibition is the relative decrease from the control value, in per cent. `COc1ccc2c(c1)c(=Cc1ccc(N(C)C)cc1)c1cc(-c3ccccc3)[n+](C)n12`: the inhibition was 83.9% (active). As to `COc1ccc(OCc2cc(C(=O)NCC3(C)COC3)no2)c(Cl)c1`, the inhibition is 2.8% (inactive).

For `Cc1ccccc1NC(=O)CN1C(=O)N/C(=C\c2cccn2-c2cccc(C(=O)O)c2)C1=O`, the inhibition is 56.5% (active).

For the compound `CN(C(=O)COC(=O)c1cc(-c2ccco2)nc2ccccc12)C1CCS(=O)(=O)C1` (stereo not given), the inhibition is 35.3% (active). To `Cc1ccc(Cc2cnc(N)s2)o1` belongs 7.64% (inactive); to `COc1ccccc1C(=O)NNC(=O)CCN1C(=O)/C(=C\c2ccccc2)SC1=S`, 7.6% (inactive). Take `Cc1ccc(-c2ccnc3nc(Sc4ncc(C(F)(F)F)cc4Cl)nn23)cc1`: the inhibition was 8.79% (inactive).

Consider `Cc1ccc(C(=O)Nc2ccc3c(c2)OCO3)cc1S(=O)(=O)N1CCCCC1`, for which the inhibition was 4.99% (inactive). To `COC(=O)c1cccc(NC(=O)c2cccc(N3C(=O)CCC3=O)c2)c1` belongs 6.97% (inactive); to `CCOc1ccc(-n2c(SCC(=O)Nc3ccc(OC)cc3)nc3sc4c(c3c2=O)CCN(C)C4)cc1`, 6.75% (inactive). Under `CN(C)[C@@H]1C(=O)C(C(N)=O)=C(O)[C@@]2(O)C(=O)C3=C(O)c4c(O)ccc(Cl)c4[C@@H](O)[C@H]3C[C@@H]12` stands 12.2% (inactive); under `Cc1cc(C)c2nc3nc(C)cc(C)c3c(N)c2c1`, 46.3% (active). To `C=CCn1c(=S)[nH]c2scc(-c3ccco3)c2c1=O` belongs 47.7% (active). Consider `CCN(CC)CCOc1ccc2c(c1)C(=NNC(=O)c1ccccn1)c1cc(OCCN(CC)CC)ccc1-2`, for which the inhibition is 108% (active). As to `O=c1ccc2c(-c3ccccc3S(=O)(=O)O)c3ccc(O)c(O)c3oc-2c1O`, the inhibition was 73.8% (active). Take `CCOc1ccc(N(CC(=O)NCCOc2ccccc2OC)S(=O)(=O)c2ccccc2)cc1`: the inhibition is 11% (inactive). For `CCOC(=O)C1C(=O)OC2(CCCC2)C1C(=O)OCC` (stereo not given), the inhibition is 1.98% (inactive).

Regarding `Cc1c(NS(=O)(=O)c2cc(C(=O)NCCc3ccc(F)cc3)cc(Cl)c2Cl)c(=O)n(-c2ccccc2)n1C`, the inhibition was 3.95% (inactive). `CCOc1ccc(NC(=O)c2cc(C)nc3ccccc23)cc1`: the inhibition is 3.69% (inactive). `CC(=O)c1ccccc1NC(=O)COC(=O)C1COc2ccccc2O1` (stereo not given): the inhibition was 2.18% (inactive). Regarding `c1ccc2cc3c(NCCN4CCOCC4)ccnc3cc2c1`, the inhibition was 21.8% (active). To `CC(C)Oc1ccc(C2NC(=O)NC2=O)cc1` (stereo not given) belongs 6.8% (inactive); to `COC(=O)[C@]12C[C@H](CC(=O)NCCC(C)C)C(=O)N(CCc3ccc(OC)c(OC)c3)C1=C[C@H](C(C)(C)C)O[C@@H]2C`, 7.24% (inactive). To `COC(=O)c1ccc2nc(-c3cccc(Br)c3)c(Cc3ccc(OC)cc3C)n2c1` belongs 12.2% (inactive); to `COc1ccc2[nH]c3c(C)c4cc[n+](C)cc4c(C)c3c2c1`, 94.4% (active). Under `CNC(=O)C[C@H]1C(=O)N(c2ccc(OC)cc2)C[C@@H]1Cc1ccccc1` stands 5.54% (inactive); under `CCOC(=O)c1sc(NC(=O)CCN2CCOCC2)c(C(=O)OCC)c1C`, -14.4% (inactive); under `O=C(CC1CCCCC1)Nc1c2c(nn1-c1ccc(F)cc1)CS(=O)(=O)C2`, 5.19% (inactive). As to `Cc1cccc(NC(=O)C[C@H]2CC[C@H]3[C@@H](COc4ccc(NC(=O)Nc5ccccc5)cc4C(=O)N3C)O2)c1`, the inhibition was 0.48% (inactive). Under `Cc1cccc(CN2CCN(C3CN(Cc4cn(Cc5cc(C)cc(C)c5)nn4)S(=O)(=O)C3)CC2)c1` (stereo not given) stands 9.39% (inactive); under `COc1ccc(COC[C@H](CC(C)C)N2CCN(C(=O)c3cccc(C(F)(F)F)c3)CCC2=O)cc1`, 8.9% (inactive); under `COc1nc(N(C)C)nc(N2CC(=O)N(CCNS(=O)(=O)c3ccc(C)cc3)C2=N)n1`, 6.8% (inactive). Under `C=CC1=C(C(=O)O)N2C(=O)[C@@H](NC(=O)/C(=N\OCC(=O)O)c3csc(N)n3)[C@H]2SC1` stands 106% (active); under `Cc1c(C=O)n(C)n(-c2ccccc2)c1=O`, 0.66% (inactive). On to `Cc1ccc(C)c(NC(=O)c2ccc(OC(=O)c3ccco3)cc2)c1`, for which the inhibition is 8.96% (inactive). In the case of `COC(=O)c1ccc(CSc2nncn2N)cc1`, the inhibition was 9.29% (inactive). For the compound `COC(=O)c1cn(C)c2ccc(S(=O)(=O)N3CC(C)CC(C)C3)cc2c1=O` (stereo not given), the inhibition was 14.2% (inactive). Take `CN(C)CCNC(=O)c1ccc(Cl)c2cc3ccccc3nc12`: the inhibition was 39.7% (active). Under `CCOc1cc(-c2noc(CCCC(=O)NC3CCCCC3)n2)ccc1OC` stands 4.27% (inactive); under `COc1ccc(CNC(=O)c2c[nH]c3c(OC)cc(OC)cc3c2=O)cc1`, 5.78% (inactive).

Turning to `COc1ccc(-n2cc(-c3ccccc3)c3c(=S)nc[nH]c32)cc1`, the inhibition is -1.36% (inactive).

As to `CCOC(=O)c1ccc(-n2c(CCC(=O)O)ccc2-c2ccccc2)cc1`, the inhibition was 7.24% (inactive). Regarding `C=CCN1C(=O)c2ccc(C(=O)N3CCC(C(=O)OCC)CC3)cc2C1=O`, the inhibition is 4.16% (inactive). `C=CCN(C(=O)[C@@H](CCCC)[C@@H](O)c1ccc(Cl)cc1)c1ccccc1`: the inhibition was 6.35% (inactive). Under `CCOc1cc(N2CCOCC2)c(OCC)cc1NC(=O)c1cc(C)nc2ccccc12` stands 7.08% (inactive); under `CC(C)c1nc(CNC(=O)CC2C(=O)NCCN2Cc2cccc(F)c2F)cs1` (stereo not given), 9.89% (inactive); under `Brc1ccc(-c2n(-c3ccccn3)c3ccccc3[n+]2-c2ccccn2)cc1`, 22.7% (active). `COC(=O)c1ccc2nc(C3CCCCC3)c(Cc3cccc(F)c3)n2c1`: the inhibition was 5.68% (inactive). To `CCOc1ccc(S(=O)(=O)N2CCC(c3ccccc3)CC2)cc1C(=O)O` belongs 0.13% (inactive).

In the case of `CO/N=C(/CS(=O)(=O)c1ccc(Br)cc1)c1ccc(OC)cc1`, the inhibition was 5.83% (inactive). With `Nc1ccccc1C(=O)NC1CCCCNC1=O` (stereo not given), the inhibition was 4.32% (inactive).

For `COC(=O)c1c(NC(=O)c2ccc(S(=O)(=O)N3CCOCC3)cc2)sc2c1CCN(C(C)C)C2`, the inhibition is 29.1% (active). Under `O=C(c1n[nH]c2c1CCC2)N1CCCC(Nc2cccc(F)c2)C1` (stereo not given) stands 6.16% (inactive); under `CCOC(=O)CCP(=O)(O)C(O)(c1ccccc1)c1ccccc1`, 4.07% (inactive); under `C=C1c2c(Cl)ccc(O)c2C(O)=C2C(=O)[C@]3(O)C(O)=C(C(N)=O)C(=O)[C@@H](N(C)C)[C@@H]3[C@@H](O)C12` (stereo not given in full), 19.2% (inactive).
